High-throughput results: PubChem, National Center for Advancing Translational Sciences (NCATS)
FH mod = Identification of activators of human fumarate hydratase by quantitative high-throughput screening; FH coupled MDH/diaphorase resazurin fluorescence, 15 min; 54,000 compounds, 0.22% hits; Potency, µM (titrated, usually from 79.9 µM), most hits filed as inhibitors; Fumarate hydratase, mitochondrial (Homo sapiens), P07954; AID 1347055, 2019; further: the screen sought activators but most active calls are inhibition curves; nearly all actives have a fitted effect of over 45% in size
HTT-AS promoter = activators of huntingtin-antisense promoter activity. HEK293 HTT-AS promoter firefly luciferase reporter, 24 h; response scale: percent change from vehicle, -100% = no light. Potency, µM (doses to about 57.5 µM), most hits filed as activators. 48,000 compounds, 0.24% hits; further: nearly all actives have a fitted effect of over 55% in size
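Firefly luciferase signal from promoter-reporter HEK293 cells was scaled between vehicle (0%) and zero RLU (-100%). Compounds were tested at final concentrations of up to 57.5 uM over 24 h at 37 degrees C. PTC124 at 50 uM final served as control inhibitor.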
GALK inhibitor = GALK (human) enzyme inhibition. 44,000 tested, under 10 active. Potency, µM (series often up to 57.5 µM), hits mostly inhibitors. P51570. recombinant GALK, Kinase-Glo ATP luminescence, 1 h. AID 1347072
Target sequence (P51570 whole entry, looked up): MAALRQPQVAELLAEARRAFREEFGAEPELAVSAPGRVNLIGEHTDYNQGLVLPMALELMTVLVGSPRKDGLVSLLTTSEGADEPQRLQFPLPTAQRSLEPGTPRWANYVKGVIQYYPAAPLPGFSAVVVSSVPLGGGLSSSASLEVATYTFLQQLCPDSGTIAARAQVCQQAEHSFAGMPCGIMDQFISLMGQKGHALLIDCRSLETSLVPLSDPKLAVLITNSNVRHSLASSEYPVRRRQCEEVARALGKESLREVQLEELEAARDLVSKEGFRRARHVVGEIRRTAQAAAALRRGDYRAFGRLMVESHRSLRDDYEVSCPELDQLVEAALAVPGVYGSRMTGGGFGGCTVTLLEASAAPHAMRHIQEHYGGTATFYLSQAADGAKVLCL
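Luminescent ATP-depletion readout (Kinase-Glo Plus) after 1 h room-temperature incubation of human GALK (5 nM) with galactose 100 µM and ATP 35 µM, pH 8.0 HEPES/Mg2+ buffer; compounds tested in qHTS format.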
NTMT1 inh = NTMT1 methyltransferase inhibition | NTMT1 MTase-Glo SAH luminescence, purified enzyme | 59,000 compounds, 2.5% hits | Potency, µM (doses to about 114 µM), actives largely listed as inhibitors; further: nearly all actives have a fitted effect of over 65% in size
Target sequence (Q9BV86 whole entry, looked up): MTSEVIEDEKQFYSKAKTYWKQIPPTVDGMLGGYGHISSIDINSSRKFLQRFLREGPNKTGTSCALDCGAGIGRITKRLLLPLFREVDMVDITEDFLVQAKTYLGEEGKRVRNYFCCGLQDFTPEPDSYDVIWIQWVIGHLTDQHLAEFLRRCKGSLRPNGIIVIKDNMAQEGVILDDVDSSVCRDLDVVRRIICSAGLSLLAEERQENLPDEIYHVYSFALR
HTT prom inh = HTT promoter inhibition. Potency, µM (titrated, usually from 57.5 µM), hits mostly inhibitors. HEK293 HTT promoter firefly luciferase reporter, 24 h. AID 1508623. 48,000 compounds, 0.93% hits; further: nearly all actives have a fitted effect of over 50% in size
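HEK293 luciferase promoter-reporter cells (2,500/well) plated 24 h, then compounds added at up to 57.5 uM final for 24 h at 37 °C. Firefly luminescence by Dual-Glo, normalized to vehicle (0%) and zero RLU (-100%).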
Of the large screens only hits and unclear results are named; the others gave an inactive call; ! = not active in a repeat. Compounds with a hit are over-represented: about 2.5% of the library has one in this group of screens. The call rests on the fitted dose curve; in most records, active means well fitted curve in the direction sought with a large enough effect; inconclusive means small, poorly fitted or top-dose-only effect, or another doubt; inactive means no such curve, though single readings can be large; an effect the other way counts as inactive or inconclusive.

COc1ccc2oc(=O)c(C(=O)Nc3cccc(C(=O)O)c3)cc2c1	HTT-AS promoter inconclusive, HTT prom inh 4µM
COc1cc(OC)c(NC(=O)NCc2cccn2Cc2ccccc2)cc1Cl	none
COc1ccc2c(C)cc(SCC(=O)Nc3nsc(-c4ccccc4C)n3)nc2c1	none
CCc1ccc(NC(=O)c2ccc(CNS(=O)(=O)c3ccc4c(c3)C(C)(C)C(=O)N4C)cc2)cc1	NTMT1 inh inconclusive, HTT prom inh inconclusive
Fc1ccc(CNc2nc(-c3ccccc3C(F)(F)F)nc3ccccc23)cc1	none (no result: FH mod, HTT-AS promoter, GALK inhibitor, HTT prom inh)
CCN(CCCc1ccccc1)CCCc1ccccc1	NTMT1 inh inconclusive (no result: GALK inhibitor)
CCCCCCCCCCCCCCCC[N+](C)(C)Cc1ccccc1	NTMT1 inh 22µM (no result: GALK inhibitor)
CC(C)(C)OC(=O)N1CCN(c2ccc(NCc3coc(-c4ccc(C#N)cc4)c3)cc2)CC1	none (no result: FH mod, HTT-AS promoter, GALK inhibitor, HTT prom inh)
Nc1ncnc2c1c(I)cn2C1OC(CO)C(O)C1O (stereo unspecified)	NTMT1 inh 1.41µM (no result: HTT-AS promoter, GALK inhibitor, HTT prom inh)
CC(=O)Nc1cccc(-c2nc(-c3ccccc3)no2)c1	HTT-AS promoter 1.1µM
CCOC(=O)c1ccc(NC(=O)CSc2nnc(CNC(=O)c3ccc(OC)cc3)n2CC)cc1	NTMT1 inh 79.4µM
O=C1CCCC2=C1C(c1cccc(C(F)(F)F)c1)N=C(Nc1nc3ccccc3o1)N2 (stereo unspecified)	none (no result: FH mod, HTT-AS promoter, GALK inhibitor, HTT prom inh)
CCOC(=O)c1ccc2ncc(C(=O)OCC)c(NCCc3ccc(OC)c(OC)c3)c2c1	FH mod inconclusive
COc1cccc(NC(=O)c2ccc3c(=O)n4nc(Nc5ccccc5OC)sc4nc3c2)c1	NTMT1 inh 79.4µM
Cc1ccc(C)c(NC(=O)c2ccc3c(c2)CCCN3S(C)(=O)=O)c1	HTT-AS promoter 7.9µM
NC(N)=NC(=O)c1cnn(-c2cccc3ncccc23)c1C1CC1	none (no result: HTT-AS promoter, GALK inhibitor, HTT prom inh)
O=C1NC(=O)/C(=C\c2ccc3nccc(-c4ccncc4)c3c2)S1	FH mod 25µM, NTMT1 inh inconclusive (no result: HTT-AS promoter, GALK inhibitor, HTT prom inh)
N#Cc1cccc(S(=O)(=O)Nc2cnccc2C(=O)Nc2nc(-c3ccccc3)cs2)c1	none (no result: FH mod, HTT-AS promoter, GALK inhibitor, HTT prom inh)
Cc1c(Cl)cccc1NC(=O)c1ccc2c(c1)CCCN2S(C)(=O)=O	HTT prom inh inconclusive
Cc1[nH]cnc1CN1CCN(C(=O)N[C@@H](CC(C)C)C(=O)O)[C@@H](Cc2ccccc2)C1=O	none (no result: FH mod, HTT-AS promoter, GALK inhibitor, HTT prom inh)
CC(C)c1ccc(NC(=O)c2ccc3c(c2)CCCN3S(C)(=O)=O)cc1	HTT prom inh 10µM
CCOC(=O)c1csc(-n2nc(-c3ccc(F)c(F)c3)c(Cc3ccc(S(N)(=O)=O)cc3)c2N)n1	none (no result: FH mod, HTT-AS promoter, GALK inhibitor, HTT prom inh)
CCCCCCCCCCCCCC[N+](C)(C)C	NTMT1 inh inconclusive, HTT prom inh inconclusive (no result: GALK inhibitor)
O=[S+]([O-])(Nc1ccc(C2CCNCC2)cc1)c1ccc(NCc2ccc(Br)cc2O)cc1	NTMT1 inh 50µM (no result: FH mod, HTT-AS promoter, GALK inhibitor, HTT prom inh)
Cc1nc2cc(-c3cccc(F)c3)nn2c(C)c1CCC(=O)NC1CCCCC1	HTT prom inh 1.26µM
O=C(Nc1cc(-c2nc3cc(Cl)ccc3o2)ccc1Cl)c1cccc2ccccc12	HTT-AS promoter 17.8µM
CN1C(=O)C(C)(C)c2cc(S(=O)(=O)NCc3ccc(C(=O)Nc4ccc(Cl)cc4)cc3)ccc21	GALK inhibitor inconclusive, HTT prom inh 18µM
O=[S+]([O-])(Nc1ccc2ccccc2c1)c1ccc(NCc2ccc(Cl)cc2O)cc1	none (no result: FH mod, HTT-AS promoter, GALK inhibitor, HTT prom inh)
O=C1CCCC2=C1C(c1cccc(Oc3ccccc3)c1)N=C(Nc1nc3ccccc3o1)N2 (stereo unspecified)	none (no result: FH mod, HTT-AS promoter, GALK inhibitor, HTT prom inh)
O=C(O)c1c(Cl)c(Cl)c(Cl)c(Cl)c1-c1c2cc(I)c(=O)c(I)c-2oc2c(I)c(O)c(I)cc12	FH mod inconclusive, NTMT1 inh 3.5µM (no result: GALK inhibitor)
COc1cc2ncnc(Nc3cccc(Cl)c3)c2cc1OC	NTMT1 inh 25.1µM (no result: GALK inhibitor)
Cc1ccc(S(=O)(=O)Nc2cc(Cl)cc(C(=O)Nc3nc(-c4ccccc4)cs3)c2)cc1	none (no result: FH mod, HTT-AS promoter, GALK inhibitor, HTT prom inh)
COc1ccc(Br)cc1CC1C(=O)Nc2ccccc21 (stereo unspecified)	NTMT1 inh 25.1µM, HTT prom inh 12.6µM
COc1ccc(S(=O)(=O)N(C(C)=O)c2ccccc2/C=C/c2cc[n+]([O-])cc2)cc1	none (no result: FH mod, HTT-AS promoter, GALK inhibitor, HTT prom inh)
Cc1ccc(Cl)cc1Nc1nn2c(=O)c3ccc(C(=O)NCc4cccs4)cc3nc2s1	NTMT1 inh 79.4µM, HTT prom inh inconclusive
S=P(N1CC1)(N1CC1)N1CC1	NTMT1 inh 16µM! (no result: GALK inhibitor)
CN1CCCN(C(=O)c2cccc(-c3ccc(/C=C4\C(=O)Nc5ccc(Cl)cc54)o3)c2)CC1	NTMT1 inh 7.94µM (no result: HTT-AS promoter, GALK inhibitor, HTT prom inh)
COc1ccc(C2=C(C)C(=O)N(Cc3ccc(C(=O)Nc4ccc(F)cc4C)cc3)S2(=O)=O)cc1	HTT prom inh 10µM
NS(=O)(=O)c1ccc(Cc2c(-c3cccc(-c4ccccc4)c3)nn(-c3nc(C(=O)O)cs3)c2C2CC2)cc1	NTMT1 inh 25.1µM (no result: FH mod, HTT-AS promoter, GALK inhibitor, HTT prom inh)
CCCCNC(=O)c1nn(C)c2c1CSc1ccccc1-2	NTMT1 inh 79µM
O=S(=O)(Nc1nccs1)c1ccc(NCc2cccc(Cl)c2Cl)cc1	none (no result: FH mod, HTT-AS promoter, GALK inhibitor, HTT prom inh)
OCCN1CCN(CCCN2c3ccccc3Sc3ccc(C(F)(F)F)cc32)CC1	NTMT1 inh 32µM! (no result: GALK inhibitor)
COc1ccc(C2=C(C)C(=O)N(Cc3ccc(C(=O)Nc4cccc(F)c4)cc3)S2(=O)=O)cc1	HTT prom inh inconclusive
